Outcome and AC50 data for 8 compounds are collected here from PubChem BioAssay (EPA / NIEHS).

Assay [1] concerns the target Myc proto-oncogene protein (Homo sapiens) (UniProt P01106). The experiment in a line: ATG_Myc_CIS: Attagene CIS-FACTORIAL HepG2 Assay for human Myelocytomatosis (Myc) Proto-Oncogene Transcription Factor (AID 2282990). The note with it: HepG2, Attagene cis-reporter transcription factor activity; actives raise or lower the signal. A digest of the protocol:
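Read-out: fluorescent reporter mRNA fragments resolved by capillary electrophoresis after RT-PCR. Human HepG2 liver cells carried transfected cis-element reporter units and were dosed for 24 h. Gain or loss of signal fitted relative to DMSO baseline.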

Assay [2] can be described thus: ATG_NRF2_ARE_CIS: Attagene CIS-FACTORIAL HepG2 Assay for human Nuclear Factor Erythroid 2 Related Factor 2 (NFR2) response to Antioxidant Response Elements (ARE) (AID 2282992). The note with it: HepG2 Attagene ARE/NRF2 reporter, transcription factor activity; actives raise or lower the signal. A digest of the protocol: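 Using transiently transfected HepG2 cells exposed for 24 h, reporter mRNA levels were determined by RT-PCR with fluorescent primer extension and capillary electrophoresis, analysed for gain or loss of signal against DMSO.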

Assay [3] concerns the target Cellular tumor antigen p53 (Homo sapiens) (UniProt P04637). In words: ATG_p53_CIS: Attagene CIS-FACTORIAL HepG2 Assay for human p53 Transcription Factor (AID 2282994). The following applies: HepG2 p53 cis-element reporter, Attagene mRNA; actives raise or lower the signal. A digest of the protocol: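 In HepG2 cells, reporter transcription units under cis-regulatory promoters were transiently introduced. Following 24 h treatment, RNA was processed to labelled, digested cDNA fragments read by capillary electrophoresis; fitting was bidirectional versus DMSO.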

Assay [4] can be described thus: BSK_3C_TissueFactor: BioMAP Diversity Plus: 3C Assay for Tissue Factor Biomarker Activity (AID 2282997). The note with it: BioMAP 3C HUVEC, tissue factor biomarker readout; actives raise or lower the signal. A digest of the protocol:
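Readout: Tissue Factor ELISA. Cells: human primary umbilical vein endothelium. Time: 24 h after dosing. Analysis: bidirectional fit, DMSO baseline.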

The nature of assay [5]: BSK_3C_uPAR: BioMAP Diversity Plus: 3C Assay for Urokinase-type plasminogen activator receptor (uPAR) Biomarker Activity (AID 2282998). The note with it: BioMAP 3C HUVEC, uPAR biomarker ELISA; actives raise or lower the signal. A digest of the protocol: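 Dose primary human umbilical vein endothelial cells, incubate 24 h, measure cell-surface uPAR by ELISA, then fit the signal in both directions against the DMSO negative control.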
(ELISA stands for enzyme-linked immunosorbent assay.)

Assay [6] can be described thus: BSK_4H_Eotaxin3: BioMAP Diversity Plus: 4H Assay for Eotaxin 3 Biomarker Activity (AID 2283000).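 On Outcome: CCL26 protein level quantified by ELISA in parallel with SRB cytotoxicity check.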 The following applies: primary human endothelial cells (HUVEC); actives raise or lower the signal. Put shortly: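 HUVEC, 24 h post-dose, ELISA for Eotaxin-3/CCL26. Gain or loss of signal fitted bidirectionally vs DMSO baseline.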
The target in assay [7] is human Peroxisome Proliferator-activated Receptor alpha (PPARa), PPARA (gene 5465) (UniProt Q07869). The experiment in a line: ATG_PPARa_TRANS: Attagene TRANS-FACTORIAL HepG2 Assay for human Peroxisome Proliferator-activated Receptor alpha (PPARa) (AID 2283001; active means hit-call score of the fitted dose curve at least 0.9, where 1 is the maximum;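 on AC50: potency for gain of reporter signal over DMSO so agonist or activator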). A digest of the protocol: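 HepG2, transient MRTU transfection, 24 h treatment. RT-PCR → FAM labelling → capillary electrophoresis. Fit vs DMSO, positive direction.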

Assay [8] concerns the target human Peroxisome Proliferator-activated Receptor delta (PPARd), PPARD (gene 5467) (UniProt Q03181). The experiment in a line: ATG_PPARd_TRANS: Attagene TRANS-FACTORIAL HepG2 Assay for human Peroxisome Proliferator-activated Receptor delta (PPARd) (AID 2283002; active means hit-call score of the fitted dose curve at least 0.9, where 1 is the maximum). Put shortly:
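Read-out: reporter mRNA induction, quantified by fluorescent RT-PCR products resolved by capillary electrophoresis. Human HepG2 liver cells carried transiently transfected Gal4-UAS reporter constructs with chimeric NR-Gal4 fusions. Cells were dosed for 24 h; DMSO served as baseline.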

Read-out in assay [9]: Intercellular Adhesion Molecule 1 (ICAM1), ICAM1 (gene 3383)
In words: BSK_3C_ICAM1: BioMAP Diversity Plus: 3C Assay for Intercellular Adhesion Molecule 1 (ICAM1) Biomarker Activity (AID 2283003). The note with it: primary human endothelial cells (HUVEC); actives raise or lower the signal. A digest of the protocol:
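ELISA readout of ICAM1 in human umbilical vein endothelial cells in the 3C system, taken 24 h post-dose. Gain or loss of signal versus DMSO was fitted in both directions, with SRB total-protein staining run in parallel.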

In assay [10] the target is human Retinoic Acid Receptor beta (RARb), RARB (gene 5915) (UniProt P10826). The experiment in a line: ATG_RARb_TRANS: Attagene TRANS-FACTORIAL HepG2 Assay for human Retinoic Acid Receptor beta (AID 2283004; active means hit-call score of the fitted dose curve at least 0.9, where 1 is the maximum). Put shortly: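 HepG2 cells transiently transfected with multiplexed GAL4-UAS reporter units expressing chimeric NR–Gal4 fusions; 24 h compound exposure. Reporter mRNA quantified by RT-PCR, 6-FAM labelling, HpaI digestion and capillary electrophoresis; gain-of-signal fitted against DMSO baseline.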

Assay [11] addresses Retinoic acid receptor alpha (Homo sapiens) (UniProt P10276). In words: ATG_RARa_TRANS: Attagene TRANS-FACTORIAL HepG2 Assay for human Retinoic Acid Receptor alpha (RARa) (AID 2283005; active means hit-call score of the fitted dose curve at least 0.9, where 1 is the maximum). A digest of the protocol: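 HepG2 transiently transfected with multiplex GAL4-UAS reporter units including a human RARa–GAL4 chimera; 24 h compound exposure. Reporter mRNA quantified by RT-PCR, 6-FAM labeling and capillary electrophoresis; gain of signal versus DMSO.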

Assay [12] is described as follows: BSK_3C_Proliferation: Cell Proliferation Assessment in the BioMAP Diversity Plus: 3C Assay (AID 2283006). The following applies: primary human endothelial cells (HUVEC). Put shortly:
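Proliferation as total protein: sulforhodamine B (0.1%) stain of TCA-fixed subconfluent human umbilical vein endothelial cells, absorbance 560 nm, 48 h after dosing. Activity fitted in both directions against DMSO baseline.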

For assay [13], the target named is Nuclear receptor subfamily 1 group I member 2 (Homo sapiens) (UniProt O75469). The experiment in a line: ATG_PXR_TRANS: Attagene TRANS-FACTORIAL HepG2 Assay for human Pregnane X Receptor (PXR) (AID 2283008; active means hit-call score of the fitted dose curve at least 0.9, where 1 is the maximum). Put shortly:
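Multiplexed TRANS reporter panel in HepG2; this component tracks PXR-Gal4-driven reporter mRNA after 24 h dosing, measured by RT-PCR with capillary electrophoresis fluorescence, fitted against DMSO.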

For assay [14], the target named is human Retinoic Acid Receptor gamma (RARg), RARG (gene 5916) (UniProt P13631). The experiment in a line: ATG_RARg_TRANS: Attagene TRANS-FACTORIAL HepG2 Assay for human Retinoic Acid Receptor gamma (RARg) (AID 2283009; active means hit-call score of the fitted dose curve at least 0.9, where 1 is the maximum). A digest of the protocol: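 Transactivation of exogenous RARg-Gal4 fusion measured as reporter transcript induction after 24 h in transfected HepG2 cells. RNA reverse-transcribed, amplified, fluorescently labeled and resolved by capillary electrophoresis; increase relative to DMSO.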

The target of assay [15] is human RAR-related Orphan Receptor gamma (RORg), RORC (gene 6097) (UniProt P51449). In words: ATG_RORg_TRANS: Attagene TRANS-FACTORIAL HepG2 Assay for human RAR-related Orphan Receptor gamma (RORg) (AID 2283011; active means hit-call score of the fitted dose curve at least 0.9, where 1 is the maximum). A digest of the protocol:
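Readout: reporter transcript induction (RT-PCR, fluorescent primer extension, capillary electrophoresis) after 24 h compound exposure of transiently transfected HepG2 cells carrying a RORg-Gal4 chimera and GAL4-UAS reporters; DMSO served as baseline, with increasing signal fitted.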

Assay [16] can be described thus: BSK_3C_VCAM1: BioMAP Diversity Plus: 3C Assay for Vascular cell adhesion molecule 1 (VCAM1) Biomarker Activity (AID 2282999). The following applies: BioMAP 3C HUVEC, VCAM1 ELISA, cytokine-stimulated; actives raise or lower the signal. Put shortly: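 HUVEC primary cells, 24 h compound exposure; VCAM-1 by ELISA; gain/loss of signal fitted bidirectionally vs DMSO baseline.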

The target of assay [17] is Peroxisome proliferator-activated receptor gamma (Homo sapiens) (UniProt P37231). The experiment in a line: ATG_PPARg_TRANS: Attagene TRANS-FACTORIAL HepG2 Assay for human Peroxisome Proliferator-activated Receptor-gamma (PPARg) (AID 2283007; active means hit-call score of the fitted dose curve at least 0.9, where 1 is the maximum). A digest of the protocol:
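Endpoint reflects upward reporter mRNA change versus DMSO controls. Setup: transiently transfected HepG2, GAL4-UAS reporters driven by chimeric NR-Gal4, 24 h incubation, RT-PCR with capillary electrophoresis read-out.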

The target of assay [18] is human RAR-related Orphan Receptor beta (RORb), RORB (gene 6096) (UniProt Q92753). The experiment in a line: ATG_RORb_TRANS: Attagene TRANS-FACTORIAL HepG2 Assay for human RAR-related Orphan Receptor beta (RORb) (AID 2283010; active means hit-call score of the fitted dose curve at least 0.9, where 1 is the maximum). A digest of the protocol: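 Read-out is reporter mRNA induction, quantified by RT-PCR with fluorescent capillary electrophoresis, 24 h post-dose in transiently transfected HepG2 expressing exogenous NR-Gal4 chimera. Activity fitted upward versus DMSO.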

For orientation: AC50 means the concentration at which the activity in the assay is half-maximal.

The structures appear in SMILES notation. Results filed as inconclusive are left out. Calls of active or inactive are those of the source. How the source made its calls, unless noted: active means hit-call score of the fitted dose curve at least 0.9, where 1 is the maximum; inactive means score below 0.9.

Chain of human RAR-related Orphan Receptor gamma (RORg), RORC (gene 6097) (P51449 whole entry, looked up, the tested form may be a part): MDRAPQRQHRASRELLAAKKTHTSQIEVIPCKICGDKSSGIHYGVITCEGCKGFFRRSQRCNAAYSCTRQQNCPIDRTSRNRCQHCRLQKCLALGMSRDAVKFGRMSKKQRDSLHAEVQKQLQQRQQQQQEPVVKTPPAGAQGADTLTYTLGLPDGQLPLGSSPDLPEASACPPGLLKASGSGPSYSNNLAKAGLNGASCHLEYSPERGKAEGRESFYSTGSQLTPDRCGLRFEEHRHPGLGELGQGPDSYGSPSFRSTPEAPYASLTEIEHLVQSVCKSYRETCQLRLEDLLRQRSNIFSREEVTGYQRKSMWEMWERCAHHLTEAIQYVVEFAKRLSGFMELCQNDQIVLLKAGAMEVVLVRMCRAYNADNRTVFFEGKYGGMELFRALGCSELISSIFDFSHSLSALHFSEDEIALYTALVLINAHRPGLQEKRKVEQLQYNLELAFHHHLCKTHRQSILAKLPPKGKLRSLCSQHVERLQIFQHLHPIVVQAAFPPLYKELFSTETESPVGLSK
Chain of human RAR-related Orphan Receptor beta (RORb), RORB (gene 6096) (Q92753 whole entry, looked up, the tested form may be a part): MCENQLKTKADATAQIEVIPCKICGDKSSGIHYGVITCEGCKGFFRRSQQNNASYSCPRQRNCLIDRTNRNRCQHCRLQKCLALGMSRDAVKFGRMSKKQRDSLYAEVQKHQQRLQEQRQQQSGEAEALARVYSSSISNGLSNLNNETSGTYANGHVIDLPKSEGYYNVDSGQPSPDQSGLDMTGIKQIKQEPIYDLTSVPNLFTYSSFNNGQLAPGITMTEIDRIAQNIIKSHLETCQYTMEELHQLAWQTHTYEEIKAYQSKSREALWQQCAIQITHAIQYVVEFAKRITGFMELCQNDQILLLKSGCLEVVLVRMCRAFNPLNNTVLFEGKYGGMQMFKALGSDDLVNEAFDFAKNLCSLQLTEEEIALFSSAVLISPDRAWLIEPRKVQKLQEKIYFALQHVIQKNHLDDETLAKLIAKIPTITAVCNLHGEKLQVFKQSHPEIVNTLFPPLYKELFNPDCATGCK
Chain of Cellular tumor antigen p53 (Homo sapiens) (P04637 whole entry, looked up, the tested form may be a part): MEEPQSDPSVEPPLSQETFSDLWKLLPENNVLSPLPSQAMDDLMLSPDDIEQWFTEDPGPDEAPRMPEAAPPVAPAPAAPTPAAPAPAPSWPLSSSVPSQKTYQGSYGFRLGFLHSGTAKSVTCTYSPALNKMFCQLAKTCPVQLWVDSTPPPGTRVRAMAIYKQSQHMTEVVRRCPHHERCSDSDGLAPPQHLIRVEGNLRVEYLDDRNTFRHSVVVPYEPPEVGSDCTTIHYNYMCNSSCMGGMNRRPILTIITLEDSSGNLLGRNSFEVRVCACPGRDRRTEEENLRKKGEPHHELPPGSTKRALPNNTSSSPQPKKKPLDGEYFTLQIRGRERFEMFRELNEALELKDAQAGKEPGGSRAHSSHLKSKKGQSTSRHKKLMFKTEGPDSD
Chain of Myc proto-oncogene protein (Homo sapiens) (P01106 whole entry, looked up, the tested form may be a part): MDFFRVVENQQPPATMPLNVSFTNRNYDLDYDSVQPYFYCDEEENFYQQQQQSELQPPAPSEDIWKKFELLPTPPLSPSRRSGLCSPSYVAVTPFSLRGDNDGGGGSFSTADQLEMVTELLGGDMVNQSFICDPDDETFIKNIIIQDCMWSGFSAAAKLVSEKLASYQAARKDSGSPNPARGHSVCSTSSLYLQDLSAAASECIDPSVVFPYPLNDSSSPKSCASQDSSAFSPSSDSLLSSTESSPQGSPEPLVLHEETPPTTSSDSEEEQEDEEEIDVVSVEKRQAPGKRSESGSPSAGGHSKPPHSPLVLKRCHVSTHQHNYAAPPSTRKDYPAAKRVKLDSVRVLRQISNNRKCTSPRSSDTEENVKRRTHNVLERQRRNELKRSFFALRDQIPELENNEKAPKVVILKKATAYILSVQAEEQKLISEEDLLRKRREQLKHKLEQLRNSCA
Chain of Nuclear receptor subfamily 1 group I member 2 (Homo sapiens) (O75469 whole entry, looked up, the tested form may be a part): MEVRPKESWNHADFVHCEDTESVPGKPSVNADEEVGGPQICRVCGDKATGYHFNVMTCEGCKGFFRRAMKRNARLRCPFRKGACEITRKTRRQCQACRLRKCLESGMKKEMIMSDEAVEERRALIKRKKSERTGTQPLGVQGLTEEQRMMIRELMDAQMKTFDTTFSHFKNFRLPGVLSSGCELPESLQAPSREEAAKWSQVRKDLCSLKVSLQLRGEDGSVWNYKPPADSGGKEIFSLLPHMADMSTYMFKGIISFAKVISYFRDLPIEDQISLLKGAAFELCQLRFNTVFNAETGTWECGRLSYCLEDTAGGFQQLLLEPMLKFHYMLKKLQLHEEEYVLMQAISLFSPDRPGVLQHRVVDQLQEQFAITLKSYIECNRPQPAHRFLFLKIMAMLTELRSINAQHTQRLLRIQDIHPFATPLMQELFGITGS
Chain of human Retinoic Acid Receptor gamma (RARg), RARG (gene 5916) (P13631 whole entry, looked up, the tested form may be a part): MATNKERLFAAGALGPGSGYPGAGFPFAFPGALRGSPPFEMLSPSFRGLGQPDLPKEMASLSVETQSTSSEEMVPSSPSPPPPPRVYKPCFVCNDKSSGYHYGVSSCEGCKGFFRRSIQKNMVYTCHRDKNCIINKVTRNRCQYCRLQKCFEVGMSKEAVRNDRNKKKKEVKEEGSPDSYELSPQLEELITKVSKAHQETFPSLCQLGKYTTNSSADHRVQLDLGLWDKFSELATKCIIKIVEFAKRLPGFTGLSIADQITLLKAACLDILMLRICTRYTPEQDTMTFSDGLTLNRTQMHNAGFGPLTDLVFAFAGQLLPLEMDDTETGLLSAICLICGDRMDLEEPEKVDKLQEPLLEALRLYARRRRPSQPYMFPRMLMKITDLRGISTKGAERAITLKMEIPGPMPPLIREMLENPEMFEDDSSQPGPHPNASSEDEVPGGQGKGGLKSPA
Chain of Peroxisome proliferator-activated receptor gamma (Homo sapiens) (P37231 whole entry, looked up, the tested form may be a part): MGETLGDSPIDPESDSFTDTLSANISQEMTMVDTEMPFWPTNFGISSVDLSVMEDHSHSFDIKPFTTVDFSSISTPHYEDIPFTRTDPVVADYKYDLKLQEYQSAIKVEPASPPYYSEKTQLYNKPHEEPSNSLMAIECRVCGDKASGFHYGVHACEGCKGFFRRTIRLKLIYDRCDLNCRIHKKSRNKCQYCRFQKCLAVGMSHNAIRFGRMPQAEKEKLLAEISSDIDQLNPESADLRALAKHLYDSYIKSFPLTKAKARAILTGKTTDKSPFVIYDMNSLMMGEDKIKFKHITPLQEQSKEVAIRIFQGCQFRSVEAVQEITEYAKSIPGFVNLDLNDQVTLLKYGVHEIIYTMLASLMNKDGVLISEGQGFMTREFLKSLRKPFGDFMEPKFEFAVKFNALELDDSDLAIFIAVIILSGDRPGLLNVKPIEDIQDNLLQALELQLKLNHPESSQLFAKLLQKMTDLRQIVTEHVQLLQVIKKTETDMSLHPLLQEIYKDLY
Chain of human Peroxisome Proliferator-activated Receptor alpha (PPARa), PPARA (gene 5465) (Q07869 whole entry, looked up): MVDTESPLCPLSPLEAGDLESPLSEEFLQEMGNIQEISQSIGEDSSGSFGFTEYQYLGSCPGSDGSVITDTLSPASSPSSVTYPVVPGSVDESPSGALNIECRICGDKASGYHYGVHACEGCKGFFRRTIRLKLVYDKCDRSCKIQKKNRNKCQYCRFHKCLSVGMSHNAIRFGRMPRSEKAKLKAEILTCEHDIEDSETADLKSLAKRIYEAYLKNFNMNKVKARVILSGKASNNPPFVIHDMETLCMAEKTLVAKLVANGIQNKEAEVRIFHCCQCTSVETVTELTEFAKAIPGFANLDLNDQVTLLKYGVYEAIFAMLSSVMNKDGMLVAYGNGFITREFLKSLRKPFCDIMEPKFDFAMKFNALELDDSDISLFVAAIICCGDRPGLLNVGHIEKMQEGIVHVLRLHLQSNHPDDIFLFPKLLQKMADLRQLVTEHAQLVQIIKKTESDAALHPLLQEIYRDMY
Chain of human Peroxisome Proliferator-activated Receptor delta (PPARd), PPARD (gene 5467) (Q03181 whole entry, looked up, the tested form may be a part): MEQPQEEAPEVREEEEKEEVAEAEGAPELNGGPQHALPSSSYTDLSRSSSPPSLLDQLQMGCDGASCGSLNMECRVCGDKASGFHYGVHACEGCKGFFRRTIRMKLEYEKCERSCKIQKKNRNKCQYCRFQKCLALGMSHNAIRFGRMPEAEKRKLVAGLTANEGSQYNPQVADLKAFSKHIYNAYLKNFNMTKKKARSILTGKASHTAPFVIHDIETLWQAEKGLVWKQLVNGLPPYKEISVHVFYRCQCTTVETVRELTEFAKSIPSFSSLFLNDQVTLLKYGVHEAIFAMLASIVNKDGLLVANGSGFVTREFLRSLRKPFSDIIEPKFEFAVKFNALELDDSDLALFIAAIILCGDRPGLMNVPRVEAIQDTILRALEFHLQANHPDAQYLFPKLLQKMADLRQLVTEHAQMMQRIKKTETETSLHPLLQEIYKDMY
Chain of human Retinoic Acid Receptor beta (RARb), RARB (gene 5915) (P10826 whole entry, looked up, the tested form may be a part): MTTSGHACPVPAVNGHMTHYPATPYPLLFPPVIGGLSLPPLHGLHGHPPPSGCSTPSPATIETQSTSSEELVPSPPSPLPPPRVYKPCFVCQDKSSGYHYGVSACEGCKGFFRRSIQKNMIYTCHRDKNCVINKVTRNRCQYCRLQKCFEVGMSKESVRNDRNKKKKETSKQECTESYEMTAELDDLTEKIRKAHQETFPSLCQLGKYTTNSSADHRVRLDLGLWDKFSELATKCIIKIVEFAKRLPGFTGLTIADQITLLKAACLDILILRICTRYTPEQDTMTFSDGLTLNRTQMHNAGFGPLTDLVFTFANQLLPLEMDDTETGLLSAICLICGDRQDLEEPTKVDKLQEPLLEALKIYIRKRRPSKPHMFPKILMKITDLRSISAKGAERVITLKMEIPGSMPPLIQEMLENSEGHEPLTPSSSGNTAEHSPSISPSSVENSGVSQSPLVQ

For `O=C1CCCCCN1`, the compound was called inactive in assay [1], in [2], in [3], in assay [4], in assay [5] and in [6]. For the same compound, the compound was classed as inactive in assay [8], in assay [9], in assay [10], in assay [11], in assay [12] and in [13]. In addition, the compound was classed as inactive in assay [14] and in assay [15]. Also, the half-maximal activity concentration (AC50) in assay [7] was 3.37 µM (active).
In the case of `CCCCCCCCCCCCc1ccccc1`, the call in [1], in assay [2], in assay [3], in [5], in assay [16] and in [8] was inactive. Moreover, the result in assay [9], in assay [12], in assay [17], in [13] and in assay [15] was inactive. Further, the AC50 in [6] is 26.6 µM (active).
On to `Cc1ccc(O)cc1`, for which the compound was classed as inactive in assay [1], in [2], in assay [3], in assay [4], in assay [5] and in assay [16]. Further, the outcome in [6], in [9] and in assay [12] was inactive.
As to `O=C(O)CCN(C1(C(=O)NO)CCCC1)S(=O)(=O)c1ccc(Oc2ccc(F)cc2)cc1`, the call in assay [1], in [2], in assay [4], in assay [5], in [16] and in [6] was inactive. The result in assay [9], in [10], in assay [12], in [13], in assay [14] and in assay [18] was inactive.
Take `Cn1c(=O)c2c(ncn2C)n(C)c1=O`: the compound was classed as inactive in [1], in [2], in assay [3], in [4], in assay [5] and in assay [6]. Moreover, the result in assay [9], in assay [12], in [13] and in assay [18] was inactive.
For `CC/C(=C\C(=N/O)C(N)=O)C(C)[N+](=O)[O-]` (configuration not stated), the compound was called inactive in assay [1], in assay [4], in [5], in assay [6], in [7] and in assay [9]. Also, the result in assay [12], in assay [13], in [18] and in [15] was inactive. For the same compound, the AC50 in [2] is 38.7 µM (active); in assay [17], 28.1 µM (active).
With `Nc1nc2ncc(CNc3ccc(C(=O)N[C@@H](CCC(=O)O)C(=O)O)cc3)nc2c(=O)[nH]1`, the outcome in [1], in [2], in assay [3], in assay [5], in assay [16] and in assay [6] was inactive. The outcome in [9], in assay [12], in [18] and in [15] was inactive.
In the case of `Cn1c(=O)cc(Oc2ccc(F)cc2F)c2cnc(NCC(C)(C)O)nc21`, the result in assay [1], in [2], in assay [5], in assay [6], in assay [9] and in [12] was inactive. The compound was called inactive in assay [13].
